{
  "source": "PubChem BioAssay",
  "data": [
    {"experiment": "small-molecule microarray binders of probe aDKK1, primary screen, biochemical, biotinylated probe, 635/667 nm fluorescence (AID 1099);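 note: score merges 667nm spot fluorescence with signal to noise across triplicate slides; reference of the scale not given here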", "details": "higher = more signal", "values": [
      {"smiles": "CN(C)C(=O)[C@]1(CCS(=O)(=O)c2ccccc2)N=C(c2ccc(OCCCO)cc2)O[C@@H]1c1ccccc1CN=[N+]=[N-]", "composite z-score": -0.326},
      {"smiles": "CN1C(=O)C2C=CC(C(O)c3ccc([N+](=O)[O-])cc3)N(Nc3ccccc3)C2C1=O", "note": "(stereo not given)", "composite z-score": 0.279},
      {"smiles": "CCOC(=O)C[C@H]1[C@H](OC(=O)c2ccccc2-c2ccccc2)[C@@H](NC(=O)CC(C)C)c2cc(OCCCO)ccc2N1C(=O)c1ccccc1", "composite z-score": -0.28},
      {"smiles": "O=C1C2C=CC(C(O)C3CC=CCC3)N(Nc3ccc([N+](=O)[O-])cc3)C2C(=O)N1c1ccccc1", "note": "(stereo not given)", "composite z-score": 1.47},
      {"smiles": "COc1cccc(C)c1NC(=O)O[C@H]1[C@H](OC(=O)Nc2ccc3c(c2)OCO3)[C@H](OC(=O)Nc2ccc3c(c2)OCO3)[C@@H](OC)O[C@@H]1CO", "composite z-score": -0.0573},
      {"smiles": "CC(C)(C)OC(=O)CC[C@]1(C(N)=O)N=C(c2ccc(OCCCO)cc2)O[C@H]1c1ccccc1N=[N+]=[N-]", "composite z-score": 0.929},
      {"smiles": "C=CCN1C(=O)[C@]2(O[C@H](CCO)[C@@H]([Si](C)(C)c3ccc(OC)cc3)[C@@H]2C)c2cc(N3C(=O)c4ccccc4Oc4ccccc43)ccc21", "composite z-score": -0.252},
      {"smiles": "C=C(/C=C\\CNS(=O)(=O)c1ccc(C)cc1)[C@H](O)[C@H]1CCCN1S(=O)(=O)c1ccccc1[N+](=O)[O-]", "composite z-score": -0.142},
      {"smiles": "COC(=O)[C@@]1(Cc2ccc(F)cc2)[C@H]2c3cc(C(=O)N4CCCC4)n(C[C@H](O)CO)c3C[C@H]2CN1C(=O)c1ccccc1", "composite z-score": 1.48},
      {"smiles": "O=C1O[C@H](c2ccccc2)[C@H](c2ccccc2)N2[C@H]1[C@@H](C(=O)O)[C@]1(C(=O)Nc3ccccc31)[C@H]2c1ccc(OCCO)cc1", "composite z-score": -0.0668}
    ]}
  ]
}
